# RGS4-Gao reg: human RGS4-Galphao interaction regulation; P09471; Multiplexed bead flow cytometry, RGS4-Galphao binding; actives lie on both sides; binding response (% of control), % at 10 µM; hit rate 0.33% among 220,000; in the data active = binding response below about 49% or above about 150%; inactive = in between;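 also: fluorescent Galphao activated with aluminum fluoride binding bead-coupled RGS4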
# Target sequence (P09471 whole entry, looked up): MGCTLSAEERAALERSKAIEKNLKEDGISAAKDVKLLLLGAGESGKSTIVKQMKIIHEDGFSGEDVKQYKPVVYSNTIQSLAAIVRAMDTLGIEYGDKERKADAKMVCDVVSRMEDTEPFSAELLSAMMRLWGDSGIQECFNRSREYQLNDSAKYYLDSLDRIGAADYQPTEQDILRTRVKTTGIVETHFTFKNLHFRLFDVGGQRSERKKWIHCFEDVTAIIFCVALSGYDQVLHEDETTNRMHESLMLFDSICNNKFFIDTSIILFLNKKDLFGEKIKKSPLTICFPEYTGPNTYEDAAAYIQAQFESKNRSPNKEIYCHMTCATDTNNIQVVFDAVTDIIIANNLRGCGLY
# RGS7-Gao: human RGS7-Galphao interaction regulation. P09471. Multiplexed bead flow cytometry, RGS7-Galphao binding; actives lie on both sides. binding response (% of control), % at 10 µM. hit rate 0.35% among 220,000. AID 1439; in the data active = binding response below about 49% or above about 150%; inconclusive = no clear call, values can overlap the other calls; inactive = in between;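 also: fluorescent Galphao held in activated GDP-AlF4 state binding bead-coupled RGS7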
# GSH fluor: compound fluoresces at 488/530 nm on GSH beads. fluorescence (KMESF) at 10 µM. GSH beads flow cytometry, compound fluorescence 488/530 nm; stronger effect = higher value. AID 1776. hit rate 0.25% among 190,000; in the data active = fluorescence above about 89;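 also: glutathione beads carrying GST-tagged Bcl family fusion proteins plus one bare bead set; values are compound well signal with DMSO vehicle wells as background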
# RGS8-Gao reg: modulates binding of RGS8 to human Galphao. P09471. response (percent of control binding), % at 10 µM. multiplexed bead flow cytometry; actives lie on both sides. hit rate 0.34% among 220,000. AID 1423; in the data active = response below about 60% or above about 140%; inactive = in between;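 also: Galphao activated as the GDP aluminium fluoride complex binding bead-coupled RGS8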
# RGS16-Gao HTS: RGS16-Galphao interaction regulator (human); bead-based flow cytometry RGS16-Galphao binding, fluorescence; actives lie on both sides; binding response (% of control), % at 10 µM; hit rate 0.38% among 220,000; AID 1441;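 also: Galphao activated by GDP with aluminum fluoride before binding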
# Target sequence (O15492 whole entry, looked up): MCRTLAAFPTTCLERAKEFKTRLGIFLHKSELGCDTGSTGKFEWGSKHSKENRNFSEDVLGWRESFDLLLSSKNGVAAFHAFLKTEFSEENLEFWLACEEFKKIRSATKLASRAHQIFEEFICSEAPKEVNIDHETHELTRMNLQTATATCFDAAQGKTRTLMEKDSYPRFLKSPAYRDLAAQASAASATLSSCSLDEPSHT
# Target sequence (P09471 whole entry, looked up): as the sequence (P09471 whole entry, looked up) above
# Avidin fluor: compound fluoresces at 488/530 nm on avidin beads; fluorescence (KMESF) at 10 µM; hit rate 0.38% among 220,000; compound fluorescence 488/530 nm, flow cytometry; stronger effect = higher value; AID 1775; in the data active = fluorescence above about 47
# RGS-Gao: RGS4-Galphao interaction regulator (human) | shares compounds with RGS16-Gao HTS | multiplexed bead flow cytometry, RGS–Galpha-o binding | RGS4–Galpha-o binding response, % at 10 µM | hit rate 99% among 1,600;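 also: fluorescently labeled Galpha-o bound to GDP with aluminium fluoride binding biotinylated RGS beads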
# Avidin counter: biotin-avidin bead binding disruption counter-screen; streptavidin beads, fluorescein-biotin binding, flow cytometry; 1,700 tested, under 10 active; AID 1783; shares compounds with RGS16-Gao HTS; inhibition, % at 10 µM;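 active = inhibition above 50%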;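 also: median green fluorescence of gated singlet beads compared with DMSO control wells; 0% = DMSO wells and 100% = complete loss of bead fluorescence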
# RGS8-Gao confirm: RGS8-Galphao interaction regulation, single point confirmation; shares compounds with RGS16-Gao HTS; bead-based flow cytometry RGS8-Galphao binding, fluorescence; actives lie on both sides; binding response (% of control), % at 10 µM; hit rate 3% among 1,700; AID 1836; in the data active = binding response below about 72% or above about 130%; inactive = in between;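 also: Galphao activated as GDP AlF4 complex before binding bead RGS8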
# RGS7-Gao single: RGS7-Galphao interaction regulation, single point confirmation | shares compounds with RGS16-Gao HTS | bead-based flow cytometry RGS7-Galphao binding; actives lie on both sides | response (percent of control binding), % at 10 µM | hit rate 7.8% among 1,700; in the data active = response below about 75% or above about 130%; inactive = in between;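 also: fluorescent Galphao activated with GDP and aluminum fluoride binding bead-coupled RGS7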
# RGS16-Gao single: confirmation of regulators of human RGS16-Galphao interaction; shares compounds with RGS16-Gao HTS; bead-based flow cytometry, RGS16-Galphao binding; actives lie on both sides; response (% of control binding), % at 10 µM; hit rate 4% among 1,700; AID 1838; in the data active = response below about 74% or above about 130%; inactive = in between;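 also: Galphao activated as the GDP aluminium fluoride complex binding bead-coupled RGS16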
# RGS4-Gao single: RGS4-Galphao interaction regulation, single point confirmation. shares compounds with RGS16-Gao HTS. RGS4-Galphao binding, multiplexed bead flow cytometry; actives lie on both sides. binding response (% of control), % at 10 µM. hit rate 4% among 1,700; in the data active = binding response below about 74% or above about 130%; inactive = in between
# RGS19-Gao conf: RGS19-Galphao interaction regulation, single point confirmation; shares compounds with RGS16-Gao HTS; bead-based flow cytometry RGS19-Galphao binding; actives lie on both sides; response (percent of control binding), % at 10 µM; hit rate 5% among 1,700; in the data active = response below about 50% or above about 160%; inactive = in between;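 also: 100% = no compound control and 0% = blank background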
# The depositor's hits bear a star; ? = inconclusive; . = not tested or not shown; [ ] = another dose, or the depositor's remark. Most compounds without a hit are left out; they make up all but 1.2% or so of the library. Unless noted, no rule for the calls is given here.
SMILES,RGS4-Gao reg,RGS7-Gao,GSH fluor,RGS8-Gao reg,RGS16-Gao HTS,Avidin fluor,Avidin counter,RGS8-Gao confirm,RGS7-Gao single,RGS16-Gao single,RGS4-Gao single,RGS19-Gao conf,others
O=C(CN1CC=C(c2ccccc2)CC1)Nc1cc(Cl)ccc1Cl,104,104,4,100,101,11,.,.,.,.,.,.,
CCOP(=O)(OCC)C(O)c1ccccc1 (configuration not stated),108,?,.,104,101,4,.,.,.,.,.,.,
Cc1cc(OC(=O)N(C)C)n(-c2ccccc2)n1,-23*,?,.,9.2*,-15*,-2,0,100,85,95,92,72,
CC12CN3CCN(C1)CC(C)(C3)C2=NN,94,?,.,100,95,4,.,.,.,.,.,.,
Cc1ccc(S(=O)(=O)N2CCCCC2)cc1NC(=O)CN1CC=C(c2ccccc2)CC1,118,122,18,142*[activator],332,14,0,111,114,110,112,107,RGS-Gao=118*
FCCN(CCF)c1cccc(Cl)c1,86,?,.,92,89,6,.,.,.,.,.,.,
N/C(=N\N=C\c1ccc(O)cc1O)N[N+](=O)[O-],84,88,14,77,-23*,12,0,96,96,98,100,90,RGS-Gao=84*
N=c1c[n+](C2CCCCC2)[n-]o1,101,94,18,99,100,10,.,.,.,.,.,.,
CN(C)C(=O)Oc1ccc(Cl)c2cccnc12,75,80,11,57*,29,2,1,99,100,103,101,103,RGS-Gao=75*
C/C(=N\N1CCCCCC1)c1c(O)n(-c2ccccc2C)c(=O)[nH]c1=O,105,?,.,107,108,5,.,.,.,.,.,.,
O=C1NC(=O)C2(Cc3ccccc3N3CCCC32)C(=O)N1c1ccccc1 (configuration not stated),99,111,23,99,100,54*,.,.,.,.,.,.,
O=C(Cn1cc(C(=O)c2ccccc2)c2ccccc21)NCc1ccco1,103,108,20,105,111,50*,.,.,.,.,.,.,
Cc1nnc2ccc(N3CCN(C)CC3)nn12,121,111,52,144*[activator],452,5,1,103,107,105,107,110,RGS-Gao=121*
CCN(c1ccc(C(O)(C(=O)OC)C(F)(F)F)cc1)S(=O)(=O)c1ccc(C)cc1 (configuration not stated),105,104,16,100,106,7,.,.,.,.,.,.,
O=C(O)CC1OCC=C2CN3CCC45C6=CC(=O)C(=O)C([N+](=O)[O-])=C6NC4C1C2CC35 (configuration not stated),46*,?,.,69,47,2,-1,99,97,97,101,98,
CCC(=NCCOc1ccc(Cl)cc1)c1c(O)n(C)c(=O)n(C)c1=O,144,132,31,84,175,59*,.,.,.,.,.,.,
CC1(C)CC(CCNCc2ccc3c(c2)OCO3)(Cc2ccccc2)CCO1 (configuration not stated),93,91,16,97,100,13,.,.,.,.,.,.,
Cc1n[nH]c(C)c1CCN,104,102,16,102,105,59*,.,.,.,.,.,.,
CC(C)(C)c1nc(NCc2ccc3c(c2)OCO3)c2nnn(Cc3ccccc3Cl)c2n1,101,102,141*,100,104,4,.,.,.,.,.,.,
Cc1ccc(C(=O)N[C@@H](C)CN2C3=NC[C@H](Cc4ccccc4)N3C[C@H]2Cc2ccc(O)cc2)cc1Br,73,?,.,91,77,7,.,.,.,.,.,.,
CCCCCn1c(=O)c(C(=O)Nc2nc(CC(=O)OCC)cs2)c(O)c2ccccc21,101,102,96*,103,103,22,.,.,.,.,.,.,
COc1cc(NC(=O)CN2C3CCC2CC(O)(c2cccnc2)C3)cc(OC)c1 (configuration not stated),104,113,11,100,100,49*,.,.,.,.,.,.,
COc1ccc(OC)c(CN2CCCC(C(=O)c3sccc3C)C2)c1 (configuration not stated),102,?,.,102,99,7,.,.,.,.,.,.,
NNc1n[nH]c(=S)n1N,144,?,.,104,144,88*,.,.,.,.,.,.,
CCOP(=S)(OCC)SCC(=O)NC(C)(CC)C(=O)O (configuration not stated),74,94,9,96,-105*,11,-1,104,107,107,105,93,RGS-Gao=74*
SMILES,RGS4-Gao reg,RGS7-Gao,GSH fluor,RGS8-Gao reg,RGS16-Gao HTS,Avidin fluor,Avidin counter,RGS8-Gao confirm,RGS7-Gao single,RGS16-Gao single,RGS4-Gao single,RGS19-Gao conf,others
CCOP(=O)(Cc1cc(C#N)oc1C)OCC,104,103,26,88,37,13,.,.,.,.,.,.,
CCn1c(O)c(/C=N/N2CCOCC2)c(=O)n(CC)c1=S,93,88,37,75,14*,7,.,.,.,.,.,.,RGS-Gao=93*
CCOC(=O)C1=C(N)OC2=C(C(=O)CCC2)C12C(=O)N(C)c1ccccc12 (configuration not stated),92,?,.,99,95,7,.,.,.,.,.,.,
COc1cc(CC2(CCc3ccncc3)C(=O)N(C)C(=O)N(C)C2=O)cc(OC)c1OC,101,59,12,58*,87,4,2,97,92,95,94,92,RGS-Gao=101*
COc1cccc(C(=O)C2CCCN(Cc3ccc4nsnc4c3)C2)c1 (configuration not stated),72,26*,17,48*,89,2,0,109,118,111,107,106,RGS-Gao=72*
CN(C)C(=O)Oc1c(Cl)cc(Cl)c2ccccc12,106,99,11,98,104,16,.,.,.,.,.,.,
O=C1NC(=O)C2(Cc3ccccc3N3CCCC32)C(=O)N1 (configuration not stated),101,100,32,95,87,8,.,.,.,.,.,.,
C=CCn1c(O)c(C(C)=NC(C)c2ccccc2)c(=O)[nH]c1=O (configuration not stated),100,?,.,96,101,5,.,.,.,.,.,.,
Cc1nc2ccccc2c(=O)n1-c1cccnc1,107,101,49,102,102,8,.,.,.,.,.,.,

# Screens: PubChem, NMMLSC
